Assay results from PubChem BioAssay (EPA / NIEHS).
Records with an inconclusive call do not appear. Activity calls are given as the source filed them. Rule for the calls, unless noted: active = hit-call score of the fitted dose curve at least 0.9, where 1 is the maximum; inactive = score below 0.9.

Columns and labels:
[1] = target: Retinoic acid receptor RXR-alpha (Homo sapiens) (UniProt P19793); experiment: ATG_RXRa_TRANS: Attagene TRANS-FACTORIAL HepG2 Assay for human Retinoid X Receptor alpha (RXRa) (AID 2283012; active = hit-call score of the fitted dose curve at least 0.9, where 1 is the maximum)
Retinoic acid receptor RXR-alpha (Homo sapiens), sequence (P19793 whole entry, looked up, the tested form may be a part): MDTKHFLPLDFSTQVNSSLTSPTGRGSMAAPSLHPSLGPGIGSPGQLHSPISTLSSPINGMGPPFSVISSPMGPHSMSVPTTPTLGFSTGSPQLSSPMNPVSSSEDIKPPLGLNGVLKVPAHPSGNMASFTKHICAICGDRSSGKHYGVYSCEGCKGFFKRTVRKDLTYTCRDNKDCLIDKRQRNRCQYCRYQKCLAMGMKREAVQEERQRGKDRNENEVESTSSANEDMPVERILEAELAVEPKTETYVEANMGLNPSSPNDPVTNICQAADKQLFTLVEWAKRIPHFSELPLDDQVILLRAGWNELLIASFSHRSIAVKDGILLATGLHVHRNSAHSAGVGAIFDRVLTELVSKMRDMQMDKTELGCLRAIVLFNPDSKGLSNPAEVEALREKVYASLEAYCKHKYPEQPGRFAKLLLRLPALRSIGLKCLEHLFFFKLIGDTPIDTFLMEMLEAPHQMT
In short: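 Chimeric NR-GAL4 trans-activation in HepG2, 24 h treatment; reporter transcripts quantified by fluorescence on capillary electrophoresis, analysed for upward change from DMSO.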

[2] = read-out: E-selectin (Homo sapiens) (UniProt P16581); experiment: BSK_3C_Eselectin: BioMAP Diversity Plus: 3C Assay for Eselectin Biomarker Activity (AID 2283015); conditions: primary human endothelial cells (HUVEC); actives raise or lower the signal
In short: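 Endpoint derived by bidirectional fitting against DMSO vehicle; signal is ELISA-detected E-selectin from primary HUVEC at 24 h post-dosing, with parallel SRB staining (0.1% SRB, 560 nm) flagging cytotoxicity.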

[3] = read-out: Interleukin-1 alpha (IL1a), IL1A (gene 3552); experiment: BSK_BE3C_IL1a: BioMAP Diversity Plus: BE3C Assay for Interleukin-1 alpha (IL1a) Biomarker Activity (AID 2283016); conditions: primary human bronchial epithelial cells; actives raise or lower the signal
In short: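 Measured in human lung primary bronchial epithelial cells: IL-1a by ELISA at 24 h after dosing, with bidirectional fitting against DMSO.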

[4] = read-out: Monocyte Chemoattractant Protein-1 (MCP1), CCL2 (gene 6347); experiment: BSK_3C_MCP1: BioMAP Diversity Plus: 3C Assay for Monocyte Chemoattractant Protein-1 (MCP1) Biomarker Activity (AID 2283017); conditions: primary human endothelial cells (HUVEC); actives raise or lower the signal
In short: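 Using human vascular primary endothelium, researchers measured MCP-1 by ELISA 24 h after treatment, with DMSO serving as negative control for bidirectional fitting.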

[5] = read-out: Monocyte Chemoattractant Protein-1 (MCP1), CCL2 (gene 6347); experiment: BSK_4H_MCP1: BioMAP Diversity Plus: 4H Assay for Monocyte Chemoattractant Protein-1 (MCP1) Biomarker Activity (AID 2283018); conditions: primary human endothelial cells (HUVEC); actives raise or lower the signal
In short: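 Primary human umbilical vein endothelium is exposed to chemical for 24 h before MCP-1 is assayed by ELISA. Concentration-response fitted bidirectionally relative to DMSO.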

[6] = read-out: Human Leukocyte Antigen - DR isotype (HLADR), HLA-DRA (gene 3122); experiment: BSK_3C_HLADR: BioMAP Diversity Plus: 3C Assay for Human Leukocyte Antigen - DR isotype (HLADR) Biomarker Activity (AID 2283019); conditions: primary human endothelial cells (HUVEC); actives raise or lower the signal
In short: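 Compound added to primary HUVEC cultures, 24 h incubation, then HLA-DR determined by ELISA; endpoint derived by bidirectional fitting relative to DMSO negative control.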

[7] = read-out: Interleukin-8 (IL8), CXCL8 (gene 3576); experiment: BSK_3C_IL8: BioMAP Diversity Plus: 3C Assay for Interleukin-8 (IL8) Biomarker Activity (AID 2283020); conditions: primary human endothelial cells (HUVEC); actives raise or lower the signal
In short: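 Using DMSO-treated wells as the baseline, bidirectional curve fitting was applied to ELISA-measured IL-8 from human umbilical vein endothelial cultures sampled 24 h after compound addition.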

[8] = read-out: Monokine induced gamma interferon (MIG), CXCL9 (gene 4283); experiment: BSK_3C_MIG: BioMAP Diversity Plus: 3C Assay for Monokine induced gamma interferon (MIG) Biomarker Activity (AID 2283021); conditions: primary human endothelial cells (HUVEC); actives raise or lower the signal;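 for AC50: MIG protein level measured by immunoassay in the treated endothelial cultures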
In short: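 ELISA-measured MIG in dosed HUVEC 3C cultures at 24 h, analysed by bidirectional fitting with DMSO defining baseline activity.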

[9] = BSK_3C_SRB: Viability Assessment in the BioMAP Diversity Plus: 3C Assay (AID 2283023); conditions: primary human endothelial cells (HUVEC);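 note: cells read 24 h after compound dosing; fitted both ways against DMSO so a hit may be signal rise or drop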
In short: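 Overt cytotoxicity is gauged in parallel confluent HUVEC cultures by SRB total-protein staining at the time of biomarker measurement, 24 h after dosing. Gain or loss of signal is fitted versus DMSO.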

[10] = read-out: Matrix Metallopeptidase 1 (MMP1), MMP1 (gene 4312); experiment: BSK_BE3C_MMP1: BioMAP Diversity Plus: BE3C Assay for Matrix Metallopeptidase 1 (MMP1) Biomarker Activity (AID 2283024); conditions: primary human bronchial epithelial cells; actives raise or lower the signal
In short: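 In this multiplexed primary-cell system, human bronchial epithelium received chemicals for 24 h before an ELISA for MMP1. Values reflect bidirectional fits normalised to the DMSO baseline.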

[11] = BSK_3C_Vis: BioMAP Diversity Plus: 3C Assay for Morphology Visualization (AID 2283025); conditions: primary human endothelial cells (HUVEC);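 note: fitted both ways so gain or loss versus DMSO counts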;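 for AC50: light microscopy image of cell morphology used as background control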
In short: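 Light-microscopy morphology readout, 24 h exposure, human primary umbilical vein endothelium; analysed relative to DMSO with bidirectional fitting.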

[12] = read-out: Pselectin, SELP (gene 6403); experiment: BSK_4H_Pselectin: BioMAP Diversity Plus: 4H Assay for Pselectin Biomarker Activity (AID 2283026); conditions: primary human endothelial cells (HUVEC); actives raise or lower the signal
In short: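 Bidirectional fits against DMSO gave the endpoint. Cells: primary human umbilical vein endothelium, chemical-treated for 24 h before ELISA detection of P-selectin.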

[13] = BSK_4H_SRB: Viability Assessment in the BioMAP Diversity Plus: 4H Assay (AID 2283027); conditions: primary human endothelial cells (HUVEC);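 note: cells exposed to compound for 24 h before staining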;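 for AC50: curves fitted both ways versus DMSO so AC50 may be loss or gain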
In short: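 Cytotoxicity readout: sulforhodamine B (0.1%) staining of total protein after 10% TCA fixation, measured at 560 nm in human umbilical vein endothelium at 24 h. DMSO set the baseline; fitting was bidirectional.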

[14] = BSK_BE3C_SRB: Viability Assessment in the BioMAP Diversity Plus: BE3C Assay (AID 2283028); conditions: primary human bronchial epithelial cells
In short: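 SRB total-protein staining (0.1%, after TCA fixation) of chemically dosed human bronchial epithelial primary cells at 24 h; DMSO serves as the negative control for bidirectional curve fitting.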

[15] = read-out: Urokinase-type plasminogen activator receptor (uPAR), PLAUR (gene 5329); experiment: BSK_4H_uPAR: BioMAP Diversity Plus: 4H Assay for Urokinase-type plasminogen activator receptor (uPAR) Biomarker Activity (AID 2283030); conditions: primary human endothelial cells (HUVEC); actives raise or lower the signal
In short: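 Endpoint derived via bidirectional curve fitting against DMSO baseline; readout was ELISA detection of uPAR on umbilical vein endothelial cells at 24 h post-treatment, with SRB-stained parallel cultures assessing cytotoxicity.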

[16] = read-out: Vascular endothelial growth factor receptor 2 (Homo sapiens) (UniProt P35968); experiment: BSK_4H_VEGFRII: BioMAP Diversity Plus: 4H Assay for Vascular endothelial growth factor receptor 2 (VEGFR2) Biomarker Activity (AID 2283031); conditions: primary human endothelial cells (HUVEC); actives raise or lower the signal;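 for AC50: cell-surface VEGFR2 protein level quantified by ELISA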
In short: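 In this multiplexed HUVEC system, biomarker ELISA was performed after 24 h chemical exposure. Parallel SRB staining (TCA fixation, 560 nm) tracked cytotoxicity; DMSO served as baseline.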

[17] = target: human Thyroid Receptor alpha (THRa1), THRA (gene 7067) (UniProt P10827); experiment: ATG_THRa1_TRANS: Attagene TRANS-FACTORIAL HepG2 Assay for human Thyroid Receptor alpha (THRa1) (AID 2283014; active = hit-call score of the fitted dose curve at least 0.9, where 1 is the maximum)
human Thyroid Receptor alpha (THRa1), THRA (gene 7067), sequence (P10827 whole entry, looked up, the tested form may be a part): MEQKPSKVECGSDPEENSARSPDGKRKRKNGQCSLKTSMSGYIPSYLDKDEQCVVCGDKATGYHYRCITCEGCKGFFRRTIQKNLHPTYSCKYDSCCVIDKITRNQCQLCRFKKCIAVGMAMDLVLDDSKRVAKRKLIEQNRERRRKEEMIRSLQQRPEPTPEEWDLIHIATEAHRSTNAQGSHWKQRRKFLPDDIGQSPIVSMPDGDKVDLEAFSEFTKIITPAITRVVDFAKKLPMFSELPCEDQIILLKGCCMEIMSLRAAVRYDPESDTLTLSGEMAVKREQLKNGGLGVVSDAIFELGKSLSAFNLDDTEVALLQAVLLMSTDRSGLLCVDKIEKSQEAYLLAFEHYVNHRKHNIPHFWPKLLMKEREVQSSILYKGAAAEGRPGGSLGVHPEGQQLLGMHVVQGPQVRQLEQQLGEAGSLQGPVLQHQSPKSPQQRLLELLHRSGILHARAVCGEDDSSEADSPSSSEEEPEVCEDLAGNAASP
In short: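 Measured here is mRNA from a GAL4-UAS reporter in transfected HepG2 cells carrying a Gal4-fused receptor, 24 h post-dose. DMSO served as negative control and baseline.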

[18] = read-out: Thrombomodulin, THBD (gene 7056); experiment: BSK_3C_Thrombomodulin: BioMAP Diversity Plus: 3C Assay for Thrombomodulin Biomarker Activity (AID 2283029); conditions: primary human endothelial cells (HUVEC); actives raise or lower the signal
In short: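 In a multiplexed primary-cell system, human umbilical vein endothelium received chemical and was assayed 24 h later for thrombomodulin by ELISA. Parallel cultures were SRB-stained (0.1% SRB after 10% TCA fixation, read at 560 nm) to flag cytotoxicity.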

[19] = target: human Vitamin D Receptor (VDR), VDR (gene 7421) (UniProt P11473); experiment: ATG_VDR_TRANS: Attagene TRANS-FACTORIAL HepG2 Assay for human Vitamin D Receptor (VDR) (AID 2283022; active = hit-call score of the fitted dose curve at least 0.9, where 1 is the maximum)
human Vitamin D Receptor (VDR), VDR (gene 7421), sequence (P11473 whole entry, looked up): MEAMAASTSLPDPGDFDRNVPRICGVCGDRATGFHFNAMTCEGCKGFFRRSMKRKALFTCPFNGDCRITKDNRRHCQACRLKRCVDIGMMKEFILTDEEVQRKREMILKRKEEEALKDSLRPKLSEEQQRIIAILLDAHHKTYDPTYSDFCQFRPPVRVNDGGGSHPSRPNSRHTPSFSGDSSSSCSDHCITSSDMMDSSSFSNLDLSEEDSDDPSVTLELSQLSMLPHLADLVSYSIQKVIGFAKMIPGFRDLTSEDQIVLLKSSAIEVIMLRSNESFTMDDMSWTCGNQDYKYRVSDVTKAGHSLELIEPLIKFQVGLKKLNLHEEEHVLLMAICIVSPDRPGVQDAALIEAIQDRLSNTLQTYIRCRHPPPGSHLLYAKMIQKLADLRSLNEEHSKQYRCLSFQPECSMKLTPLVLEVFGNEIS
In short: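 Multiplexed TRANS reporter in HepG2; 24 h treatment; reporter mRNA by RT-PCR plus capillary electrophoresis; upregulation scored relative to DMSO.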

Measured: AC50

E-selectin (Homo sapiens), sequence (P16581 whole entry, looked up): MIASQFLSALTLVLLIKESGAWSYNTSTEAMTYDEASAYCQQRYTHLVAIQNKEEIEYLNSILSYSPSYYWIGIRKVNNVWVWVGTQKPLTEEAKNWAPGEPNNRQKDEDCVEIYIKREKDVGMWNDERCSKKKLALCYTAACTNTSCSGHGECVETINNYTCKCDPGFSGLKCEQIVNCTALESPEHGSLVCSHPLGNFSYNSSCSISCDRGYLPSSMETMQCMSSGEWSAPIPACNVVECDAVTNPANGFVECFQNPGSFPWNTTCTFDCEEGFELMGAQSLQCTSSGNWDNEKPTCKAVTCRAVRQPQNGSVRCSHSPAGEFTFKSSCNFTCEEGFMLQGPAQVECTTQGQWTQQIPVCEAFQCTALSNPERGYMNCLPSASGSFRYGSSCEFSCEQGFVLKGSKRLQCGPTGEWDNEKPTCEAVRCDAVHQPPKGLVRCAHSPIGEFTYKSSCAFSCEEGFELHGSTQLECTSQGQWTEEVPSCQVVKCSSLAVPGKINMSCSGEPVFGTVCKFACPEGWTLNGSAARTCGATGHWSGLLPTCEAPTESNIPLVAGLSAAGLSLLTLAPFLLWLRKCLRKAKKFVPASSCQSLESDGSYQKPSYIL

COCC(=O)N(c1c(C)cccc1C)[C@H](C)C(=O)OC
not listed: [17] | [18] | [19]
inactive: all other assays above

Cc1ccc2nc3sc(=O)sc3nc2c1
active: [17] 6.55 µM | [2] 8.99 µM | [4] 7.34 µM | [5] 5 µM | [6] 5.97 µM | [7] 5 µM | [8] 8.57 µM | [9] 6.71 µM | [11] 9.8 µM | [12] 3.77 µM | [13] 6.96 µM | [15] 6.39 µM | [16] 9.18 µM
inactive: [1] | [3] | [10] | [14] | [18]

Nc1cccnc1
inactive: [1] | [17] | [19]

C=CCOC(F)(C(F)(F)F)C(F)(F)F
inactive: [1] | [17] | [19]

Cc1cc(C)cc(C)c1
not listed: [19]
inactive: all other assays above

Cc1ccc(OP(=O)(Oc2ccc(C)cc2C)Oc2ccc(C)cc2C)c(C)c1
active: [3] 4.77 µM | [4] 20 µM | [5] 4.53 µM | [6] 20 µM | [9] 12 µM | [12] 12.9 µM
not listed: [17]
inactive: all other assays above

C1CN2CCN1CC2
inactive: [1] | [17]

Nc1ccc(N)cc1
active: [11] 19.9 µM
inactive: all other assays above

CC(C)CC(C)(c1ccc(O)cc1)c1ccc(O)cc1
inactive: [1] | [17]
